Data as given in article PMC4336329 (PLoS ONE, 2015).
The campaign covered roughly 310,000 compounds. About 2,200 (0.71%) showed an effect of 50% or more. Effects have a minus sign here. Shown is part of a subset that was picked to be rich in strong results.

What follows are compounds tested against human ether-à-go-go-related gene (hERG) potassium channel (human, UniProt Q12809) (assay: primary screen, population patch clamp on CHO cells stably expressing hERG; higher = less effect of the substance).
human ether-à-go-go-related gene (hERG) potassium channel, sequence (Q12809 whole entry, looked up): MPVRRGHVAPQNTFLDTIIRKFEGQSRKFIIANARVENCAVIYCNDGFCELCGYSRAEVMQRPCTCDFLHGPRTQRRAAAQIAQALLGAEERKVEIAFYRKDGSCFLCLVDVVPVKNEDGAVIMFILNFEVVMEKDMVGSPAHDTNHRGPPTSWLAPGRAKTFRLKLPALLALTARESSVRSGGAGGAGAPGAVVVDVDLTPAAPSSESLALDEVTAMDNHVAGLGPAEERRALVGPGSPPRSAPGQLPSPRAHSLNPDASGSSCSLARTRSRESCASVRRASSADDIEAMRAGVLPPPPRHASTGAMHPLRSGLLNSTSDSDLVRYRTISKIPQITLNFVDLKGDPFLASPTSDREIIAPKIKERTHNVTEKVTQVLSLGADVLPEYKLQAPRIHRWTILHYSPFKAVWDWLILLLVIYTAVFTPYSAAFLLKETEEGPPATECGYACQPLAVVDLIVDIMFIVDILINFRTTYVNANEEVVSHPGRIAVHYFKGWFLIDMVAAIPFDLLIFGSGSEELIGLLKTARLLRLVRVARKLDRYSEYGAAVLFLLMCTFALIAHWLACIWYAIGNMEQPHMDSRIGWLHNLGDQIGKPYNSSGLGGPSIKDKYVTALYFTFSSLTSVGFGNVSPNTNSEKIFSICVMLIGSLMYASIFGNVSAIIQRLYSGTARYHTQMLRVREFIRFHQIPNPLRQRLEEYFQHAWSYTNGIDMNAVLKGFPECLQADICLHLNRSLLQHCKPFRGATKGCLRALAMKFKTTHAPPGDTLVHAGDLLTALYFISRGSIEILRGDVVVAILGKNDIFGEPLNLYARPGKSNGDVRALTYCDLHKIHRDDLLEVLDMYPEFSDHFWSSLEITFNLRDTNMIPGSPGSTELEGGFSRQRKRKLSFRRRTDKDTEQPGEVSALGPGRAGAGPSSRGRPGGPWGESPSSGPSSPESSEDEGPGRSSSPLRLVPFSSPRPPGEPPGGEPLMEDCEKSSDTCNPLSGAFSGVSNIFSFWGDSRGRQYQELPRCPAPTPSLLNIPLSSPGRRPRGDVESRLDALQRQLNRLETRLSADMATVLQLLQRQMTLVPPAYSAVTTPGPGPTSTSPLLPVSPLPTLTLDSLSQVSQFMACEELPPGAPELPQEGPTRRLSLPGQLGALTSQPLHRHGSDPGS
Clc1ccc(CN2CCC(c3nc4ccc(Cl)cc4[nH]3)CC2)cc1 was tested, and the “hERG current change (%, negative = inhibition) at 1uM” value was -78.7%.
Cc1cc2c(=O)n(Cc3ccco3)c(SCC(=O)N3CCCc4ccccc43)nc2s1 was tested, and the “hERG current change (%, negative = inhibition) at 1uM” value was 0.209%.
With CCOC(=O)C1(CCOc2ccccc2)CCN(C(=O)c2ccc(-n3cccn3)cc2)CC1 the “hERG current change (%, negative = inhibition) at 1uM” value was -85.6%.
CC1(C)CC(=O)C(C2c3ccccc3S(=O)(=O)c3ccccc32)C(=O)C1 was tested, and the “hERG current change (%, negative = inhibition) at 1uM” value was 16.3%.
In the case of Fc1ccc(NC(=S)NC2CCN(Cc3ccccc3)CC2)cc1, the “hERG current change (%, negative = inhibition) at 1uM” value is reported as 6.75%.
In the case of O=C(CCN1C(=O)c2ccccc2C1=O)NC(=S)Nc1ccccc1Cl, the “hERG current change (%, negative = inhibition) at 1uM” value is reported as 5.29%.
In the case of CCOC(=O)C1CCCCN1C(=O)CCc1c(C)nc2cc(-c3ccccc3)nn2c1C (stereo not shown), the “hERG current change (%, negative = inhibition) at 1uM” value is reported as -14%.
For COc1cc2c(cc1OC)CN(c1nc(CN3CCOCC3)nc3sc4c(c13)CCC(C)C4)CC2 (stereo not shown), the “hERG current change (%, negative = inhibition) at 1uM” value was 5.29%.
In the case of Cc1c(CCOC(=O)CC23CC4CC(CC(C)(C4)C2)C3)sc[n+]1CC(=O)c1ccccc1.[Br-], the “hERG current change (%, negative = inhibition) at 1uM” value is reported as -5.09%.
COc1ccc(C(=O)NC2CC2)cc1OC1CCN(Cc2ccc(F)cc2Cl)CC1 was tested, and the “hERG current change (%, negative = inhibition) at 1uM” value was -62%.
With N=c1c(S(=O)(=O)c2ccc(Br)cc2)cc2c(=O)n3ccccc3nc2n1C1CCCCC1 the “hERG current change (%, negative = inhibition) at 1uM” value was 21.1%.
O=C(CN1CCCC1)Nc1ccccc1C(=O)c1ccccc1 was tested, and the “hERG current change (%, negative = inhibition) at 1uM” value was 10.5%.
With O=C(CN1C(=O)C2CC=CCC2C1=O)N1CCN(c2ccc([N+](=O)[O-])cc2)CC1 (stereo not shown) the “hERG current change (%, negative = inhibition) at 1uM” value was -64.2%.
With COc1ccc(OCC(=O)N2CCN(C(=O)COc3ccc(Br)cc3)CC2)cc1 the “hERG current change (%, negative = inhibition) at 1uM” value was -56.9%.
With CCc1cc2c(NCCO)ncnc2s1 the “hERG current change (%, negative = inhibition) at 1uM” value was 14.1%.
O=C(COc1ccccc1)Nc1ccccc1C(=O)NCc1ccco1 was tested, and the “hERG current change (%, negative = inhibition) at 1uM” value was 6.35%.
N#Cc1nc(-c2ccc(Cl)cc2)oc1NCc1ccco1 was tested, and the “hERG current change (%, negative = inhibition) at 1uM” value was 18.1%.
With Cc1ccc(C)c(OCC(O)CN2CCC(Cc3ccccc3)CC2)c1.Cl (stereo not shown) the “hERG current change (%, negative = inhibition) at 1uM” value was -43.1%.
For COc1ccccc1OCC(=O)Nc1ccccc1C(=O)NC1CC1, the “hERG current change (%, negative = inhibition) at 1uM” value was 1.98%.
With C/C(Cn1nc([N+](=O)[O-])cc1C)=N\NC(=O)COc1ccc(Cl)cc1Cl the “hERG current change (%, negative = inhibition) at 1uM” value was -51.3%.
With N=c1c(C(=O)NC2CCCCC2)cc2c(=O)n3ccccc3nc2n1Cc1ccccc1 the “hERG current change (%, negative = inhibition) at 1uM” value was -10.1%.
With c1csc(CN2CCN(Cc3cccs3)C2c2cccs2)c1 the “hERG current change (%, negative = inhibition) at 1uM” value was 4.62%.
With Cc1ccc(NC(=O)CCN2CCOCC2)cc1C the “hERG current change (%, negative = inhibition) at 1uM” value was 11.1%.
With CCCc1cc(C(=O)O)c2ccccc2n1 the “hERG current change (%, negative = inhibition) at 1uM” value was -0.521%.
CSc1nc(-c2ccco2)cc(C(F)(F)F)c1C#N was tested, and the “hERG current change (%, negative = inhibition) at 1uM” value was 12%.
With CCOC(=O)c1ccc(NC(=O)Nc2cccc(C)n2)cc1 the “hERG current change (%, negative = inhibition) at 1uM” value was 10%.
COc1ccc2[nH]c3c(=O)n(CCN4CCOCC4)cnc3c2c1 was tested, and the “hERG current change (%, negative = inhibition) at 1uM” value was 9.44%.
In the case of O=C(O)C(=O)O.c1ccc(COc2ccc(OCCCCN3CCCC3)cc2)cc1, the “hERG current change (%, negative = inhibition) at 1uM” value is reported as -28.2%.
With CC(C)CC(=O)OCC(=O)Nc1ccccc1Sc1ccccc1 the “hERG current change (%, negative = inhibition) at 1uM” value was 11.1%.
For COc1ccccc1CNC(=O)C(CCSC)NS(=O)(=O)c1ccc2c(c1)oc(=O)n2C (stereo not shown), the “hERG current change (%, negative = inhibition) at 1uM” value was 15.7%.
With CCOc1ccc(Nc2nc(N)nc(CN(C)C3CCCCC3)n2)cc1 the “hERG current change (%, negative = inhibition) at 1uM” value was -58.2%.
With CC(C)(C)C(=O)Nc1c(Cl)cccc1OC(F)(F)F the “hERG current change (%, negative = inhibition) at 1uM” value was 12.4%.
In the case of COc1ccccc1N1CCN(C(=O)c2cc(=O)c3cc(C)ccc3o2)CC1, the “hERG current change (%, negative = inhibition) at 1uM” value is reported as -8.99%.
In the case of Cc1cccc(C)c1NC(=S)NCc1ccncc1, the “hERG current change (%, negative = inhibition) at 1uM” value is reported as 16%.
In the case of Cc1cc(OCC(=O)NCCCN2CCCC2=O)c2c(C)cc(=O)oc2c1, the “hERG current change (%, negative = inhibition) at 1uM” value is reported as 19%.
For CCOC(=O)c1ccc2c(c1)n(CC)c(/C=C/Nc1ccccc1)[n+]2CC.[I-], the “hERG current change (%, negative = inhibition) at 1uM” value was -86.7%.
In the case of Fc1ccccc1CNc1ccc(Cl)cc1, the “hERG current change (%, negative = inhibition) at 1uM” value is reported as 12.8%.
O=C(O)COCC(=O)N1CCN(C2c3ccccc3-c3ccccc32)CC1 was tested, and the “hERG current change (%, negative = inhibition) at 1uM” value was 12.4%.
In the case of Cc1cc(Br)ccc1OCCN1CCCC1.O=C(O)C(=O)O, the “hERG current change (%, negative = inhibition) at 1uM” value is reported as -7.85%.
O=c1c2c3c(sc2n(CCN2CCCCC2)c(=O)n1Cc1ccco1)CCCCC3 was tested, and the “hERG current change (%, negative = inhibition) at 1uM” value was 3.26%.
With Cc1cc(C)cc(N2C(=O)NC(=O)/C(=C\c3cccn3-c3ccccc3)C2=O)c1 the “hERG current change (%, negative = inhibition) at 1uM” value was -0.0202%.
In the case of COc1cc(C(=O)O)ccc1OCc1ccncc1, the “hERG current change (%, negative = inhibition) at 1uM” value is reported as 14.1%.
With Cc1nonc1OCCNc1ccc([N+](=O)[O-])cc1 the “hERG current change (%, negative = inhibition) at 1uM” value was -17.1%.
In the case of CCOC(=O)O[C@]1(C(=O)COC(=O)CC)CC[C@H]2[C@@H]3CCC4=CC(=O)C=C[C@]4(C)[C@H]3[C@@H](O)C[C@@]21C, the “hERG current change (%, negative = inhibition) at 1uM” value is reported as 8.4%.
In the case of Cl.Nc1cc(F)ccc1N1CCCCCC1, the “hERG current change (%, negative = inhibition) at 1uM” value is reported as 12.7%.
With OC(COc1ccc(F)cc1Cl)CN1CCC(Cc2ccccc2)CC1 (stereo not shown) the “hERG current change (%, negative = inhibition) at 1uM” value was -81.4%.
With O=C(c1ccccc1)C1CCN(CC(=O)N2CCN(c3ccccc3)CC2)CC1 the “hERG current change (%, negative = inhibition) at 1uM” value was 10.9%.
CNC(=S)N(CCc1c(C)[nH]c2ccc(C)cc12)Cc1ccco1 was tested, and the “hERG current change (%, negative = inhibition) at 1uM” value was -2.69%.
In the case of CCCN(CC(=O)Nc1ccccc1C)C(=O)C1CCN(c2ncnc3sc(C)c(C)c23)CC1, the “hERG current change (%, negative = inhibition) at 1uM” value is reported as -56.5%.
